Target: VTCN1, Q7Z7D3
Sequence (Q7Z7D3 whole entry): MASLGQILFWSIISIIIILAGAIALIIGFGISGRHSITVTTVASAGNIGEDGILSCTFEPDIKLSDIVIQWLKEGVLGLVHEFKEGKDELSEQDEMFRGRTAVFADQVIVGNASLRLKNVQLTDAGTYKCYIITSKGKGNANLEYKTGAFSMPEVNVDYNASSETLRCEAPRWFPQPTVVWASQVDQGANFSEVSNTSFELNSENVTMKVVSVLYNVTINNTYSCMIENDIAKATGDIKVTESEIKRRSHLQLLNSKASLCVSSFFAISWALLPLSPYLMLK

B1: design_598_15ab41e9-cad4-4381-8935-81f74b313fe8_1263_dldesign_0_cycle1_af2pred (protein)
chain: GMEEIEKRNEEVKKKAEELKKQVEKAEKLAEKGDPEGKKLAEETKKKAIELAKSNPEAEPEVKTEITEIAVEAQGIEHLMKIK
binding in a display sort: not found (inactive)

B2: design_598_15ab41e9-cad4-4381-8935-81f74b313fe8_887_dldesign_0_cycle1_af2pred (protein)
chain: GEEKSRAAAEALRAATRAVRAAAATAAAADPATAAAVRAAWAAAVKADDLADAEAALRAAAAAATDPATRALLNAAADAYATIAAIA
binding in a display sort: not found (inactive)

B3: design_598_15ab41e9-cad4-4381-8935-81f74b313fe8_2298_dldesign_0_cycle1_af2pred (protein)
chain: SKKAEQTLFRAEALGEAVTEAAEQLDPALGARVRERAKELIERAKKDGTLEAAEKALEEMRRLAEEVRAAIEAA
binding in a display sort: not found (inactive)

B4: design_598_15ab41e9-cad4-4381-8935-81f74b313fe8_2338_dldesign_0_cycle1_af2pred (protein)
chain: AEEKAKELYAKGEKLYKEGLKADKETGKEYFTKAAEYFKAAAEEFKKAGNVVGAGYAESKAERAKEAAELL
binding in a display sort: not found (inactive)

B5: design_598_15ab41e9-cad4-4381-8935-81f74b313fe8_273_dldesign_0_cycle1_af2pred (protein)
chain: SMAKKIEEGKKLAEELREAVRTAQAIGARLDALVAADPSVAPLATEIRAKASEAIFKIADGKEEEGKALMEEATALAAAAEAAAAAAA
binding in a display sort: not found (inactive)

B6: design_598_15ab41e9-cad4-4381-8935-81f74b313fe8_686_dldesign_0_cycle1_af2pred (protein)
chain: SPTEMQEALTDADGYAVLAKNAGIEEVAKKAKEAAKKIKELIKQARADPSKAPELAKKAKELAKEAEKEFEKAKKEFE
binding in a display sort: not found (inactive)

B7: design_598_15ab41e9-cad4-4381-8935-81f74b313fe8_1419_dldesign_0_cycle1_af2pred (protein)
chain: DIAKVTQQAQEELTEYAFKVPELKEEFDAARKESVKLGKEGASTSPEAAEKASKEIKKITEEMKKKAEEAL
binding in a display sort: not found (inactive)

B8: design_598_15ab41e9-cad4-4381-8935-81f74b313fe8_1668_dldesign_0_cycle1_af2pred (protein)
chain: KEKVKKELEESKKELEKTLEKIKELVSSLPEEEREALAKGLVDPKTALEAAKKIAEAVGKEGANAAQEAISERRAIEQYEKILE
binding in a display sort: not found (inactive)

B9: design_598_15ab41e9-cad4-4381-8935-81f74b313fe8_2441_dldesign_0_cycle1_af2pred (protein)
chain: AKEKAEELAKKAREGIERAERRVEEGKKKSKKDAAIYSYSAAELLDSVAAGIVKELLKEDPELGKKVAEEVEKAREEALKEAEKYES
binding in a display sort: not found (inactive)

B10: design_598_15ab41e9-cad4-4381-8935-81f74b313fe8_2059_dldesign_0_cycle1_af2pred (protein)
chain: GEKEELKEKAKKLKELAKKAVEKAKKAAEENPEAKPLAEKAKELAEEAIKLAEEGTKESLEKAAKILQELREVTAEAEFIARKG
binding in a display sort: not found (inactive)

B11: design_598_15ab41e9-cad4-4381-8935-81f74b313fe8_1028_dldesign_0_cycle1_af2pred (protein)
chain: SDEKLAAEASQVGLELKAEVKAGNANPEIKEKLSKEALEKAEKAVKEFEKKSPAAGKVAKEMLKKIKEAAKE
binding in a display sort: not found (inactive)

B12: design_598_15ab41e9-cad4-4381-8935-81f74b313fe8_1154_dldesign_0_cycle1_af2pred (protein)
chain: EKAKKAAEYSSEAAKHAIKAAKLLKEAGAPQEVLNLLQEAIVNMDKAAEYYAAAMEAAKKNPELGPEIQAELKKAEEHTKKANELL
binding in a display sort: not found (inactive)

B13: design_598_15ab41e9-cad4-4381-8935-81f74b313fe8_1476_dldesign_0_cycle1_af2pred (protein)
chain: SEEKKKEEEKKVKEAEKLAKKAKEAAKKGDVKTAKEYYEKAKKIAKEVKKEGSKELATKAANAAQEAYQAYREAEAKA
binding in a display sort: not found (inactive)

B14: design_598_15ab41e9-cad4-4381-8935-81f74b313fe8_2343_dldesign_0_cycle1_af2pred (protein)
chain: ASEELWKKAQEIATKAVAAAQARYAAEGKYEELDKDIDKIYELAVEAAKEGEEGLKKLEEMRKEAEEAAKKALEAA
binding in a display sort: not found (inactive)

B15: design_598_15ab41e9-cad4-4381-8935-81f74b313fe8_1370_dldesign_0_cycle1_af2pred (protein)
chain: AEFAVKILETLAERVPPEYAVVAREAAEIVKEKGAEGAREAARLVREAAERNPELPEEHRKAMLNAARVLEILAEAE
binding in a display sort: not found (inactive)

B16: design_598_15ab41e9-cad4-4381-8935-81f74b313fe8_1538_dldesign_0_cycle1_af2pred (protein)
chain: KEEAKKKVEEARKLVEEAKKLIEKGEYEKGLKLAEEAAELAHKTSVKYGAGEAEKVYKEASKVISLAWAKLAEAKK
binding in a display sort: not found (inactive)

B17: design_598_15ab41e9-cad4-4381-8935-81f74b313fe8_2011_dldesign_0_cycle1_af2pred (protein)
chain: KLEEYKKKIKEKAKEMGKSLDPEERKKLLEEIKKLAKEASKELGEKEEIEKFAAEEAHEGLEQASENRFKS
binding in a display sort: not found (inactive)

B18: design_598_15ab41e9-cad4-4381-8935-81f74b313fe8_801_dldesign_0_cycle1_af2pred (protein)
chain: AEKEKKIEELEAKAKEYEAKGKAAEAAGDYKTAAEYYEKAADAYLEMAKVDPEKAEEYIKKAQELYRKSIQYEAKASAA
binding in a display sort: not found (inactive)

B19: design_599_7ce25d4d-e004-4b84-a16f-baf856d943ab_80_dldesign_0_cycle1_af2pred (protein)
chain: SKAAEKAEAQKAKEEATKAAEEAAKEAKKAGLEDLAKYLENAKKTADAKAQASSDPAEAKKYYEKYKATATRLLEDLKKAE
binding in a display sort: not found (inactive)

B20: design_598_15ab41e9-cad4-4381-8935-81f74b313fe8_1446_dldesign_0_cycle1_af2pred (protein)
chain: IDSKKASELIREAVRNAQKAGEIAKSLPNGEEIKKRVAEALLLAIDPETAEEGIKLLEELAKEAEELNPEAGKHIKEAAEHLKKFAEL
binding in a display sort: not found (inactive)

B21: design_598_15ab41e9-cad4-4381-8935-81f74b313fe8_1969_dldesign_0_cycle1_af2pred (protein)
chain: AAAAAKKAQAKKLVGLGLFYYLDYLAGGPESSKEKGDAYYAAAAALDPATAAEAKAKADKIAARFKKDVEEAKK
binding in a display sort: not found (inactive)

B22: design_598_15ab41e9-cad4-4381-8935-81f74b313fe8_1412_dldesign_0_cycle1_af2pred (protein)
chain: DSPAMQLNEALTDAKYAADKIKEVDPSLAPEAQALYDKVKALLEKARKGDAATVAAAAKEAKALAEQAEKLLKQAKERAKKA
binding in a display sort: not found (inactive)

B23: design_598_15ab41e9-cad4-4381-8935-81f74b313fe8_2408_dldesign_0_cycle1_af2pred (protein)
chain: ELELLKERAELYERAAKAAEAGKLGAGIRLAAIAEDLIDLELGKKKEKELKASSREEALKILKKEAEKYKAKAKELA
binding in a display sort: not found (inactive)

B24: design_598_15ab41e9-cad4-4381-8935-81f74b313fe8_231_dldesign_0_cycle1_af2pred (protein)
chain: AEAELARAREVAKRVAEKLREAAKEAEKIDPEVAEKGRKVAEAAEAATAGTVEEIAAATQEARQALAEAEFLVKK
binding in a display sort: not found (inactive)

B25: design_598_15ab41e9-cad4-4381-8935-81f74b313fe8_1361_dldesign_0_cycle1_af2pred (protein)
chain: DETKKALAEMSELRHQLDAEAKWYEKHAKESEKYKEAAKEAKEGADYAKKALKKAKEGTPEEALKAAKEALEELKKKEEKVEKLFKEA
binding in a display sort: not found (inactive)

B26: design_598_15ab41e9-cad4-4381-8935-81f74b313fe8_1727_dldesign_0_cycle1_af2pred (protein)
chain: SAAQLAASAKGRLLAVADYARAKGISEEAAELAEKAAEADVATAAELAEKAAKLLEEAGDEKLAERARKAAEKLKKAAKE
binding in a display sort: not found (inactive)

B27: design_598_15ab41e9-cad4-4381-8935-81f74b313fe8_2180_dldesign_0_cycle1_af2pred (protein)
chain: AEAAEKAAAKAVINEAYDLLGSSTAEEALKYAEEKAKEAKAAGKKIVADAAEKTAKVLKRIAEDEKEAKK
binding in a display sort: not found (inactive)

B28: design_598_15ab41e9-cad4-4381-8935-81f74b313fe8_1042_dldesign_0_cycle1_af2pred (protein)
chain: NLEELIKKAIKAAEKGDAKGAVTYVMDAGAEAGDMKLAVEVGRKIQELLATDPAAGKAASAALIKEAGKKFL
binding in a display sort: not found (inactive)

B29: design_598_15ab41e9-cad4-4381-8935-81f74b313fe8_790_dldesign_0_cycle1_af2pred (protein)
chain: MEKEAEKFAEEGKKKVEELKKKLEENKDNAEKNEELAKKARELAKEFEEEGKKAPEEMRKKLAEIAQEAREVAAEAKGLAIIAKEK
binding in a display sort: not found (inactive)

B30: design_598_15ab41e9-cad4-4381-8935-81f74b313fe8_1784_dldesign_0_cycle1_af2pred (protein)
chain: ADEEGKKLVKEKLEEAKKALEKAKAGDKKEALDAASTATRNAHKIEAFAKAVPVSEEVVKLAKEAVKELEKYEEKAAKLLAK
binding in a display sort: not found (inactive)

B31: design_599_7ce25d4d-e004-4b84-a16f-baf856d943ab_135_dldesign_0_cycle1_af2pred (protein)
chain: MEEEEGEKKVEEAKKKLSAALYEYADMSVNEETLKEGRKKVEEAVKEALELGKKSTPETAEKLKKAAEKALKVAERIEEAS
binding in a display sort: not found (inactive)

B32: design_598_15ab41e9-cad4-4381-8935-81f74b313fe8_1691_dldesign_0_cycle1_af2pred (protein)
chain: DKEAEAKKIEAAAKKNAEAALADAEKAKEYAKAGDKSKAKQYSESAKIYLELAGTAAKKGAGYPTAPEIKKLYEDTKAKVEEILKEA
binding in a display sort: not found (inactive)

B33: design_598_15ab41e9-cad4-4381-8935-81f74b313fe8_1188_dldesign_0_cycle1_af2pred (protein)
chain: KEEEEKKKEEEWKKKADAEAAIEQGKNALEAAKKDPSKAKEAAKVAKKLAKRAPEAKEELEKIAKEAEAIGKA
binding in a display sort: not found (inactive)

B34: design_598_15ab41e9-cad4-4381-8935-81f74b313fe8_1756_dldesign_0_cycle1_af2pred (protein)
chain: GFKEEAEKKMEKVLEEAKKASVKEAATIVREAYAELKGIGHLLEKKGKKEEGKFAEEVAKKVLEEGKKIVEEKAAA
binding in a display sort: not found (inactive)

B35: design_598_15ab41e9-cad4-4381-8935-81f74b313fe8_1541_dldesign_0_cycle1_af2pred (protein)
chain: AEQEKKDEEYKEKAKKGEELAKKAKERAEKNKDDKGVLGSQAELAEHIAKALKKAAEEASEEVKPELKAAAEKAKKVAKYAEELA
binding in a display sort: not found (inactive)

B36: design_598_15ab41e9-cad4-4381-8935-81f74b313fe8_1677_dldesign_0_cycle1_af2pred (protein)
chain: DVAALIAKAAALVDDPSKAAEALKYLVAAREKALSEGDAAALKQIAAVAAEGAKKAPPEYAKGFKLLANTAKSIAEDLEK
binding in a display sort: not found (inactive)

B37: design_598_15ab41e9-cad4-4381-8935-81f74b313fe8_1648_dldesign_0_cycle1_af2pred (protein)
chain: KKEEAKKELLEKVKKLEEEGEKLLEEKTPKEARAKALEKGKEIMKEAEKAIKDPETKEAGKEAKKKAAEAMAKLYEKAAEKEAKE
binding in a display sort: not found (inactive)

B38: design_598_15ab41e9-cad4-4381-8935-81f74b313fe8_1360_dldesign_0_cycle1_af2pred (protein)
chain: DPAQAAFTAKAKERAEQLKALAKEFPEEAEKLTKLAEEGLKLAAGDAETQKKAAEKLQEAYELAAEARAKKA
binding in a display sort: not found (inactive)
